This is an account of results in PubChem BioAssay AID588334 (Broad Institute, 2011).

About 2,300 (0.77%) of roughly 300,000 compounds were called active. Only a selection was taken, and actives are over-represented in it overall. Unmarked numbers belong to inactive results.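 How the source made its calls: active means mean activation of at least 80% with every replicate also reaching 80%; inconclusive means mean reaches 80% but some replicate falls short; inactive means the rest.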

A short description of this test: activators of MITF-driven TRPM1 promoter reporter, primary screen, cell-based, SK-MEL-5, luciferase, single point (AID 588334).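 Further: 0% = neutral control wells and 100% = parthenolide positive control wells.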 The settings on record: SK-MEL-5 TRPM1-promoter luciferase, 24 h; at 12.5 µM; hits give high values; % of positive control, neutral wells = 0.
As for `O=C(OCC(=O)N1CCCC1)c1ccco1`, the activation is 4.95%.

Regarding `CN(C)C(=O)CCc1ccc2c3c([nH]c2c1)[C@]1(CCc2ccccc2)[C@@H](C(=O)N2CCCCC2)C[C@H](CC(=O)NCCC2=CCCCC2)C(=O)N1CC3`, the activation is -16.1%. In the case of `CCC(CO)Oc1cc(NC(=O)c2cccc3ccccc23)c2ncn(C(C)C)c2c1` (stereo not drawn) it was -4.63%; in that of `COc1ccc(-c2ccc3c(c2)[C@@H]2C[C@H](N(C)S(=O)(=O)c4ccccc4)[C@H]([C@H](C)O)C(=O)N2CC3)cc1`, -7.92%. In the case of `CC(C)Cn1cnc2c(SCc3ccc(Cl)cc3)nc(N)nc21` it was 12.1%.

In the case of `Cc1cnc(C(=O)OCC(=O)N2CCc3ccccc32)cn1`, the activation was -0.372%. For the molecule `O=C1OCC2=C1C(c1ccc(Cl)cc1)c1cc3c(cc1O2)OCO3` (stereo not drawn), the activation is 3.92%. In the case of `COc1cc(OC)cc(-c2sc3ccc(OC)cc3c2-c2ccc3cc[nH]c3c2)c1` it was 7.42%; in that of `O=C(NC(=S)NC1CCCCC1)c1ccc(Cl)cc1`, 138% (active); in that of `O=c1[nH]c2c(c(=O)n1-c1ccccc1)CCO2`, 1.65%. For the molecule `COC(=O)C1C(=O)c2c([nH]c(C(=O)OCCSC)c2C)CC1C` (stereo not drawn), the activation is 92.2% (active). As to `O=Cc1ccc(Oc2cccc(C(F)(F)F)c2)nc1`, the activation is 2.89%. In the case of `COc1cc(NC(=O)c2[nH]cnc2C(N)=O)cc(C(=O)Nc2cccc(C(F)(F)F)c2)c1` it was -88.9%; in that of `O=C(NC1CCCCC1)c1ccc(-c2ccc(Cl)cc2)o1`, 111% (active); in that of `CCCCNC(=O)C(C)N(CCN(C)C)C(=O)CCCCCN1C(=O)NC(c2ccc(Cl)cc2)C(C(=O)OCc2ccccc2)=C1C` (stereo not drawn), -93.7%.

For the molecule `COc1cc(C2CC(=O)Oc3cc(OC)c(OC)c(OC)c32)cc(OC)c1OC` (stereo not drawn), the activation is 1.92%. For the molecule `COc1ccccc1C(=O)Nc1ccc(C)c(S(=O)(=O)N2CCCCC2)c1`, the activation was -6.44%.

For the molecule `CCCCNC1(C#N)CCN(Cc2ccccc2)CC1`, the activation was 0.419%. In the case of `O=S(=O)(Cc1ccc(Cl)cc1Cl)c1ccc(Cl)cc1` it was 16.2%. With `Nc1ccc(-c2nnc(-c3ccccc3)o2)cc1`, the activation is 27.8%.

As for `Cc1ccc(NC(=O)C(=O)NCc2ccco2)c(C)c1`, the activation was 72.2%.

In the case of `CN(CCc1ccccc1)C(=O)c1cccc(NC(=O)Cc2cccc(NC(=O)C3CCCN(C(=O)C4CCC4)C3)c2)c1` (stereo not drawn), the activation is -9.62%. Take `COC(=O)c1cn(CC(=O)NCc2cccs2)c2ccccc12`: the activation is 81.5% (active). In the case of `Oc1cccc(/C=N/Nc2ccc(Cl)nn2)c1O` it was -6.43%.

As for `O=C(O)C1CCCCC1C(=O)Nc1ccc(Cl)cc1` (stereo not drawn), the activation is 20.2%. In the case of `CCN(CC)c1ccc(C(=O)OCC(=O)c2ccco2)cc1` it was 83.2% (active); in that of `CCN(CC)C(=O)[C@H]1C[C@H](CC(=O)NCC23CC4CC(CC(C4)C2)C3)C(=O)N2CCc3c([nH]c4cc(CCC(=O)N(C)C)ccc34)[C@]12C`, -10.9%; in that of `Cc1ccc(NC(=O)Nc2ccc3oc(C)nc3c2)cc1`, 92.6% (active). For `CCc1ccc(NC(=O)Cn2ncn3c(cc4ccccc43)c2=O)cc1`, the activation is -8.34%. In the case of `c1csc(-c2nc(-c3ccncc3)no2)c1` it was 113% (active); in that of `COc1ccc(Nc2ccc3ccccc3c2)cc1`, 101% (active). In the case of `Cc1cc(CN(C)C(=O)c2cc(COc3ccc(C)c(C)c3)on2)n[nH]1` it was 11.7%; in that of `Cc1ccc(C(=O)c2c(NC(=O)c3ccccc3)sc(C)c2C)cc1`, 24.2%; in that of `COc1ccc(C2NCCCC2c2ccccc2)cc1` (stereo not drawn), -15.7%. Consider `COc1ccccc1-c1sc2ccccc2c1C#CC1(O)CCCCC1`, for which the activation was 5.32%. On to `O=C(Nc1cccc(S(=O)(=O)N2CCCC2)c1)c1cncc(Br)c1`, for which the activation was 15.2%. In the case of `O=C(Nc1c(Br)cc2c(c1Br)Cc1cc([N+](=O)[O-])ccc1-2)C(Cl)Cl` it was -16.6%; in that of `Cc1ccc(C)c(S(=O)(=O)N2CCN(c3ncnc4sccc34)CC2)c1`, -33.1%. In the case of `O=C(O)c1ccc(S(=O)(=O)c2ccccc2)s1` it was -11%. In the case of `CC(C)=CCc1ccc(O)c(=O)cc1C(C)C` it was -70.3%; in that of `Clc1ccccc1SCc1nc2ccccc2[nH]1`, 98.6% (active); in that of `CCOc1ccc(C(=O)Nc2ccncc2)cc1`, 41.4%.

As to `Cc1c(C(N)=O)sc2ncn(CCOc3ccccc3)c(=O)c12`, the activation was 17.3%. In the case of `CC(C)c1ccc(/C=C/C(=O)NNC(=O)c2cccnc2)cc1` it was 9.02%. In the case of `CCN1CCC(O)(/C=C/c2ccc(C)cc2)C(C(=O)/C=C/c2ccc(C)cc2)C1` (stereo not drawn) it was -75.9%; in that of `COc1cc(OC)cc(-c2cc3ccc(F)cc3cn2)c1`, 111% (active). In the case of `COc1cc(/C=C/c2ccc(/C=C/c3cc(OC)c(OC)c(OC)c3)cc2)cc(OC)c1OC` it was -15.7%; in that of `CC(C)c1ccc(C=NNc2ccc([N+](=O)[O-])cn2)cc1`, 16.4%; in that of `CCCNC(=O)c1c(Cl)cnn1-c1ccc(C)cc1`, 69.7%. For `Oc1ccc(-c2nc3ccccc3nc2-c2ccc(O)cc2O)c(O)c1`, the activation is -29.5%.

`CC1CN(Cc2ccccc2)C(=S)NC1=O` (stereo not drawn): the activation is 3.25%.

`Cc1cccc(NC(=O)COc2ccc(Br)cc2C)n1`: the activation is 198% (active). In the case of `O=C(NNC(=S)NC1CCCCC1)c1ccccc1Cl` it was 9.14%. In the case of `CC(=O)c1cnc(-c2ccccc2)s1` it was 13.4%. As for `Fc1ccc2cnc(-c3ccccc3)cc2c1`, the activation is 63.9%. Take `FC(F)(F)c1cccc(N/N=C/c2ccccc2)c1`: the activation is 88.5% (active). In the case of `O=C(Cc1ccc(NC(=O)C2CCCN(C(=O)CCc3ccccc3)C2)cc1)Nc1ccc(C(=O)N2CCOCC2)cc1` (stereo not drawn) it was 8.07%; in that of `Cc1ccc2cc(/C=N/NC(=O)[C@@H]3CCCN3)c(Cl)nc2c1`, 19.1%; in that of `CCS(=O)(=O)Nc1ccc(C(=O)NCCSc2ccccc2)cc1`, 82.4% (active). In the case of `CN[C@H](C(=O)NC[C@H]1O[C@@H](n2cnc3c(N)ncnc32)[C@H](O)[C@@H]1O)[C@@H](C)OCc1ccccc1` it was 17%; in that of `COc1ccc(CCNCc2c(-c3ccccc3)n(C)c3ccccc23)cc1`, 2.46%.

Regarding `O=C(c1cccc(S(=O)(=O)N2CCCCCC2)c1)N1CCN(Cc2ccccc2)CC1`, the activation was 4.94%.

Regarding `COc1ccc(-c2csc(-c3cccs3)n2)cc1OC`, the activation is 56.3%.
